Results on 80 compounds are retold here after PubChem BioAssay AID602141 (Sanford-Burnham Center for Chemical Genomics, 2011).

In all, about 360,000 compounds went through this assay and about 1,300 (0.36%) were called active. Shown is part of a subset that was picked to be rich in actives. Unmarked numbers belong to inactive results.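 Rule for the calls: active = corrected activity change at or below -50% at 5 µM; inactive = the rest.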

A short description of this experiment: KKLEB cell viability reduction – uHTS, fluorescence assay plates, cytotoxicity control for CF NF-kB inhibitor project, primary screen (AID 602141). Particulars: KKLEB CF airway cells viability, ATPlite luminescence, overnight; at 5 µM; active compounds read low; cells stimulated with P. aeruginosa culture filtrate. (In general: Cellular ATP, detected with luciferase, serves as a proxy for viable cell number.)
Turning to `O=C(OC12CC3CC(CC(C3)C1)C2)c1ccc(NCc2cc(O)ccc2O)cc1`, the activity change (cytotoxicity) is -63.4% (active).

Consider `Cn1c(-c2ccco2)nc2cc3ccccc3cc21`, for which the activity change (cytotoxicity) was -57.4% (active).

Turning to `CSc1nnc(NC(=O)c2nc(S(=O)(=O)Cc3ccc(C)cc3)ncc2Cl)s1`, the activity change (cytotoxicity) was -74.7% (active). The value for `CC(C)CCn1c(=O)c2c(nc3n2CCCN3Cc2ccccc2)n(C)c1=O` was -20.8%. As for `CSc1ccc(CNC(=O)c2ccc(NC(=O)C3=CSCCO3)cc2)cc1`, the activity change (cytotoxicity) was -31.3%. Then `O=C(Nc1nc(-c2ccncc2)cs1)C1COc2ccccc2O1` (stereo not given), with -70.7% (active); and `O=C(Nc1cccc2ccccc12)NC1CC1`, with 1%; and `NC(c1ccccc1)c1csc(NC(=O)Nc2cccc(C(F)(F)F)c2)n1` (stereo not given), with -17.2%.

As for `CCOc1ccc(NC(=S)NC(=O)/C=C/c2ccc(OC)cc2)c([N+](=O)[O-])c1`, the activity change (cytotoxicity) is -50.2% (active). Then `CCOC(=O)c1c(C)[nH]c(C)c1C(=O)CSc1nc(N)cc(N)n1`, with 13.1%.

For the compound `O=C(CC1CCCCC1)Nc1c2c(nn1-c1ccc(F)cc1)CS(=O)(=O)C2`, the activity change (cytotoxicity) is -3.9%.

For the compound `Cc1ccc(NC(=O)C(c2ccccc2)N2CCN(C(=O)c3ccco3)CC2)cc1` (stereo not given), the activity change (cytotoxicity) is 19.2%.

For the compound `S=c1[nH]cc(-c2ccc(Cl)cc2)n1-c1ccccc1`, the activity change (cytotoxicity) is 6.2%. Then `C/C(=N\NC(=O)c1cc2c(s1)CCC(C)C2)c1cccnc1` (stereo not given), with 8.5%; and `CC(=O)NCCn1c(SCC(=O)Nc2ccc(C)cc2)nc2ccccc2c1=O`, with 4.4%. For the compound `COC(=O)C1CCCCN1C(=O)c1ccc(OC2CCN(C(C)=O)CC2)c(OC)c1` (stereo not given), the activity change (cytotoxicity) is 2.5%. The value for `Cc1cccc(NC(=S)N2CCC(O)CC2)c1C` was -5.6%; that for `CN(C(=O)Nc1ccc(Cl)cc1)n1cnc2ccccc2c1=O` was 6.1%; that for `CN(CC(=O)NNC(=O)CNC(=O)c1ccccc1Cl)S(=O)(=O)c1ccc(Cl)cc1` was -61.3% (active). The value for `COC(=O)c1ccc(CNC(=O)C2CCC(=O)N(Cc3ccccn3)C2)cc1` (stereo not given) was -4.5%; that for `CCOc1ccc(NC(=O)CN(C)C(=O)Cn2c(=O)cnc3ccccc32)cc1OCC` was 3.8%. `CCC/C(O)=C1\C(=O)CC(C)(C)CC1=Nc1ccccc1OC`: the activity change (cytotoxicity) was 21.9%. For the compound `Cc1ccc(CC(=O)Nc2ccc(OC(F)F)c(Cl)c2)cc1C`, the activity change (cytotoxicity) is 5.1%. Then `COc1ccc(S(=O)(=O)NC(CC(=O)NCc2ccccc2OC)c2ccco2)cc1` (stereo not given), with 5%; and `O=C(O)CC12CC3CC(C1)CC(n1ncc(NCc4ccc(F)cc4)c(Cl)c1=O)(C3)C2`, with -4.6%. The value for `O=S(=O)(Nc1ccccc1N1CCOCC1)c1ccc(Cl)s1` was 1.7%; that for `COC(=O)/C=C\C(=O)Nc1cccc([N+](=O)[O-])c1` was -64.1% (active); that for `CC(=O)Nc1ccc(SCC(=O)NC(=O)c2ccc(Cl)cc2)cc1` was 8%. `O=C(O)c1cccnc1Sc1ncnc2sc3c(c12)CCC3`: the activity change (cytotoxicity) was 15.9%. The value for `COc1ccc(CC(=O)Nc2ccc(-c3nnc(-c4ccc(C)cc4)o3)cc2)cc1` was -56.3% (active); that for `CN(CC(=O)NCCc1ccccn1)S(=O)(=O)c1ccc(Cl)cc1` was 10.8%; that for `O=C(CSc1nnc(N2CCOCC2)n1-c1cccc(F)c1)N1CCN(c2ccccn2)CC1` was -2.4%.

As for `CC(=O)c1ccc(NC(=O)C(C)N(C)CC(=O)Nc2ccccc2Cl)cc1` (stereo not given), the activity change (cytotoxicity) is -7%.

As for `O=C(NCc1cccnc1)c1nc(-c2cccs2)no1`, the activity change (cytotoxicity) is -11.3%. In the case of `COc1ccc(CNc2c(CO)cnc3c2cnn3C)cc1`, the activity change (cytotoxicity) is -62.1% (active). Then `COc1ccc(S(=O)(=O)n2cnc3ccccc32)c(C)c1`, with 0.5%; and `O=C(O)CSCC(=O)Nc1ccc(C(F)(F)F)cc1`, with -4%.

Take `CCN1CCC2(CC1)N=C(c1ccc(F)cc1)C(=S)N2C(=O)c1ccc(C)cc1`: the activity change (cytotoxicity) was 2.3%. Turning to `O=[N+]([O-])/C=C1\CCCCCN1`, the activity change (cytotoxicity) was -1.7%. The value for `CC(C)C[C@H]1CN=C(Nc2ccccc2)N1CC1CCCCC1` was 3.3%. Then `O=C(COC(=O)c1ccccc1NC(=O)c1ccco1)Nc1ccc2c(c1)OC(F)(F)O2`, with -4.2%; and `CSc1cccc(NC(=O)CN2C(=O)COc3ccc(S(=O)(=O)N4CCOCC4)cc32)c1`, with 6.5%; and `CCOc1ccc(NC(=O)CSc2nc3ccccc3c(=O)n2Cc2cccs2)cc1`, with -54.6% (active). The value for `CC(=O)c1cc(NC(=O)c2ccccc2)c(=O)oc1/C=C/N(C)C` was -6.9%; that for `O=C(Nc1cccc(C(=O)NC2CC2)c1)c1ccc(F)c(S(=O)(=O)N2CCOCC2)c1` was -2.3%.

For the compound `Cc1ccc(-c2cc(N)on2)cc1`, the activity change (cytotoxicity) was -5.6%. The value for `O=C(Nc1ccncc1)c1c(F)cccc1F` was -51.3% (active); that for `COc1cccc(C(=O)Oc2cc(C)[nH]c(=O)c2[N+](=O)[O-])c1` was 0.5%. On to `CC1=CCC2C(=O)N(c3cccc(C(=O)NC(C)c4ccccc4)c3)C(=O)C2C1` (stereo not given), for which the activity change (cytotoxicity) is -1.1%.

Consider `NC(c1csc(NC(=O)Nc2cccc(C(F)(F)F)c2)n1)C1CCCCC1` (stereo not given), for which the activity change (cytotoxicity) is -57.8% (active). Then `CCCCC(=O)Nc1c2c(nn1-c1ccc([N+](=O)[O-])cc1)CS(=O)(=O)C2`, with -15.2%; and `CC(C)NC(=O)C1(C)CCCCCN1C(=O)c1ccc(-c2ccccc2)cc1` (stereo not given), with -2%. On to `O=c1c2ccccc2ncn1CCCCOc1ccccc1F`, for which the activity change (cytotoxicity) was 5.1%. Then `Cc1ccc2nc(-c3ccco3)c(Cc3cccc(Cl)c3)n2c1`, with 6.4%. The value for `Cc1ccc(C(NC(=O)C2CCN(CCOc3ccc(Cl)cc3Cl)CC2)c2ccccn2)cc1` (stereo not given) was -0.6%; that for `Cc1cccc(C)c1NC1=NC(=S)N(c2ccc(N(C)C)cc2)C1(C)C` was -3.7%. Regarding `CC(C)(C)c1nc2ccccc2c(=O)n1N1C(=O)c2ccccc2C1=O`, the activity change (cytotoxicity) is -12.6%. The value for `COC(=O)c1sc(NC(=O)c2ccc(OC)cc2OC)nc1C` was -66.8% (active); that for `c1csc(CN2CCN(Cc3cccs3)C2c2cccs2)c1` was 0%.

Consider `CC(C)OC(=O)c1ccc(NCc2cc(O)ccc2O)cc1Cl`, for which the activity change (cytotoxicity) is -51.3% (active). For `Cc1cc(C)cc(NC(=O)N(C)Cc2ccccc2)c1`, the activity change (cytotoxicity) is 1.9%.

Turning to `COc1ccc(C(=O)Nc2ccccc2C(=O)N/N=C/c2ccc(O)c(OC)c2)cc1`, the activity change (cytotoxicity) was -87.3% (active). For the compound `Nc1c(-c2cccc(Cl)c2)cnn1-c1cccc([N+](=O)[O-])c1`, the activity change (cytotoxicity) was 4.3%. Consider `Cc1ccccc1OCC(=O)Nc1nc(C)c(C(=O)N(C)C)s1`, for which the activity change (cytotoxicity) was 2.2%. The value for `CC(=O)c1ccc(-c2cnc3c(NC=O)cc(-c4cccc(NS(C)(=O)=O)c4)cn23)cc1` was -51.7% (active); that for `CCN1CCN(C(=O)CN(C)S(=O)(=O)c2ccc(OC)cc2)CC1` was 3.4%. The value for `Cc1csc(NC(=O)CSc2ccc(-c3ccc(F)cc3)nn2)n1` was 8.5%. `Clc1ccc(COn2c(-c3ccc(Cl)cc3Cl)nc3ncccc32)cc1`: the activity change (cytotoxicity) was 1.3%.

For `COc1ccc(C2SCCN2S(=O)(=O)c2ccccc2)cc1OC` (stereo not given), the activity change (cytotoxicity) is -14.9%. For the compound `COc1ccc(CNc2nnnn2C)cc1`, the activity change (cytotoxicity) was 6.7%. The value for `O=C(C1CCN(S(=O)(=O)c2ccc(Br)s2)CC1)N1CCN(C2CCCCC2)CC1` was 13.7%; that for `COc1cccc(OCc2cc(/C=N/NC(=O)c3nc(Cl)c(Cl)c(N)c3Cl)ccc2OC)c1` was -5.4%.

`Cc1c(NC(=O)CN(C)CC(=O)Nc2ccc(F)c(F)c2F)c(=O)n(-c2ccccc2)n1C`: the activity change (cytotoxicity) is 5.4%. As for `CCCn1nnnc1NCc1ccc(OC)cc1`, the activity change (cytotoxicity) is 5.9%. The value for `Oc1cccc2ccc(/C=C/c3ccc(Br)s3)nc12` was -93.8% (active). Take `CCOC(=O)c1cnc(COc2ccccc2Cl)[nH]c1=O`: the activity change (cytotoxicity) is 4.6%.

Regarding `O=C(Nc1ccccc1Cl)/C(Cl)=C(\Cl)S(=O)c1ccccc1` (stereo not given), the activity change (cytotoxicity) is -100% (active).

Consider `COc1ccc([C@H]2CC(=O)C=C(/C=C/c3ccccc3)C2)cc1`, for which the activity change (cytotoxicity) is 9.7%. For the compound `O=C(CCN1CCCCC1)N=Nc1c(O)[nH]c2ccccc12`, the activity change (cytotoxicity) was -4.3%. The value for `CCOc1ccc(S(=O)(=O)NCc2ccc3c(c2)OCO3)cc1C` was -0.2%.
